{"source": "PubChem BioAssay AID1259311", "about": "(ICCB-Longwood Screening Facility, Harvard Medical School, 2017)", "note": "The whole screen tested about 330,000 compounds, of which about 1,100 (0.33%) were called active. The sample holds actives, similar compounds and a random draw of the others, so the mix is not that of the screen. Unmarked numbers belong to inactive results. No stated cut-off is given here; in the data, active means inhibition above about 85%; inactive means the rest."}
{"assay": "growth inhibition of S. aureus RN4220, primary screen, OD600 (AID 1259311);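 further: plate controls were untreated cells for no effect and reference antibiotic for full effect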", "conditions": "OD600, 16 h, hits give high values"}
{"compound": "COC(=O)[C@@]1(Cc2ccc(OC)cc2)C2c3cc(C(=O)N4CCCC4)n(CCSCCO)c3CC2CN1C(=O)c1ccccc1", "note": "(stereo not given in full)", "inhibition": "3.17%"}
{"compound": "Cc1nc2ccccc2c(=O)n1-c1ccc(Cl)cc1Cl", "inhibition": "2.26%"}
{"compound": "CC1COc2ccccc2N1C(=O)c1ccc(F)cc1", "note": "(stereo not given)", "inhibition": "1.99%"}
{"compound": "Cn1c(SCC(=O)NN=Cc2ccc([N+](=O)[O-])s2)nnc1-c1ccccc1", "inhibition": "94.9% (active)"}
{"compound": "CCN1CC2C3C(=O)N(C)C(=O)C3[C@](Cc3ccccc3)(C1=O)N2C(=O)c1ccccc1", "note": "(stereo not given in full)", "inhibition": "1.95%"}
{"compound": "NC(=NOC(=O)C(c1ccccc1)c1ccccc1)c1ccccn1", "inhibition": "1.37%"}
{"compound": "CC1(C)SC2C(NC(=O)COc3ccccc3)C(=O)N2C1C(=O)O", "note": "(stereo not given)", "inhibition": "99.8% (active)"}
{"compound": "CC(=O)c1cccc(NC(=O)C2COc3ccccc3O2)c1", "note": "(stereo not given)", "inhibition": "4.71%"}
{"compound": "O=C(NN=Cc1cc(Cl)cc([N+](=O)[O-])c1O)c1cccc(S(=O)(=O)N2CCOCC2)c1", "inhibition": "5.65%"}
{"compound": "CCOC(=O)C=c1sc(=Cc2c(OCC)ccc3ccccc23)c(=O)n1CC(=O)NCC1CCCO1", "note": "(stereo not given)", "inhibition": "-2.12%"}
{"compound": "CC1CN(C(C)CO)C(=O)c2cccc(NC(=O)c3ccc(-c4nccs4)cc3)c2OC1CN(C)C(=O)NC1CCCCC1", "note": "(stereo not given)", "inhibition": "4.31%"}
{"compound": "COc1ccc(CC(O)=C(C#N)c2nc3ccccc3[nH]2)cc1OC", "inhibition": "-2.45%"}
{"compound": "CC(C)(C)Cc1nnc(NC(=O)c2cc(-c3ccccc3)nc3ccccc23)s1", "inhibition": "-1.74%"}
{"compound": "O=C(Nc1nnc(-c2ccccc2)o1)c1cc(-c2cccs2)nc2ccccc12", "inhibition": "100% (active)"}
{"compound": "COc1ccc(C2C=CCN(C(=O)Nc3ccccc3-c3ccccc3)CC(=O)N2Cc2ccc(F)cc2)cc1", "note": "(stereo not given)", "inhibition": "4.3%"}
{"compound": "COc1ccccc1C=NNC(=O)CO", "inhibition": "5.18%"}
{"compound": "Cc1ccc(C=NNC(=O)c2ccco2)cc1", "inhibition": "-0.191%"}
{"compound": "Cc1ccc(O)c(C(=O)C=Cc2ccc3c(c2)OCCO3)c1", "inhibition": "-1.13%"}
{"compound": "O=C(NC(Nc1nc2ccc([N+](=O)[O-])cc2s1)(C(F)(F)F)C(F)(F)F)c1ccccc1", "inhibition": "100% (active)"}
{"compound": "CCOC(=O)C1C2COc3ccc(Br)cc3C2N2C(=O)N(c3ccc(C(F)(F)F)cc3)C(=O)[C@@]12C", "note": "(stereo not given in full)", "inhibition": "-6.79%"}
{"compound": "CCC1=C2CCC3C(=O)N(CC)C(=O)C3C2[C@@]2(Cc3ccccc3)C(=NCCOC)OC(=O)N2C1=O", "note": "(stereo not given in full)", "inhibition": "4.23%"}
{"compound": "Cc1cc(C(=O)NN=Cc2cc(Cl)cc([N+](=O)[O-])c2O)n[nH]1", "inhibition": "7.38%"}
{"compound": "CC1(C)CC(N2CCN(C(c3ccccc3)c3ccccc3)CC2)=CC(=[N+]2CCCCC2)C1", "inhibition": "100% (active)"}
{"compound": "CC(N)=C(C#N)C(=O)CSc1ccccc1F", "inhibition": "5.44%"}
{"compound": "Cc1nnc(SCC(=O)Nn2cnnc2)s1", "inhibition": "2.92%"}
{"compound": "Cc1ccc(NS(=O)(=O)c2cc([N+](=O)[O-])ccc2NN=Cc2sc(N3CCOCC3)nc2-c2ccccc2)c(C)c1", "inhibition": "-5%"}
{"compound": "CC(=NN=C(c1ccccc1)c1ccccc1)c1ccco1", "inhibition": "7.82%"}
{"compound": "O=C1CS/C(=N/N=Cc2ccncc2)N1", "inhibition": "2.12%"}
{"compound": "O=C(NN=Cc1c[nH]c2ccccc12)c1ccc(O)c(O)c1", "inhibition": "-0.918%"}
{"compound": "CCCOc1ccc(C=NNC(=O)CSCc2ccc([N+](=O)[O-])cc2)cc1OCC", "inhibition": "3.47%"}
{"compound": "CCOC(=O)C1(CCOc2ccccc2)CCN(Cc2cc(OC)cc(OC)c2)CC1", "inhibition": "1.85%"}
{"compound": "O=C(CC(=O)NN=Cc1ccc(Cl)cc1Cl)NCc1ccccc1", "inhibition": "3.6%"}
{"compound": "CN(C)C=Nc1sc2c(c1C#N)CC(C)(C)NC2(C)C", "inhibition": "2.77%"}
{"compound": "COc1ccc(CCNC(=O)C(Sc2ccccn2)c2ccccc2)cc1OC", "note": "(stereo not given)", "inhibition": "4.13%"}
{"compound": "Cc1cccc(NC(=NS(=O)(=O)c2ccccc2)c2ccccc2)n1", "inhibition": "-0.262%"}
{"compound": "N#CC(=NNc1cc(Cl)cc(Cl)c1)c1nnc2n1CCCCC2", "inhibition": "0.845%"}
{"compound": "COc1ccc(C=Nn2nnnc2N)c(OC)c1", "inhibition": "2.12%"}
{"compound": "O=c1c2ccccc2nc(/C=C/c2ccc(F)cc2)n1-c1ccccc1O", "inhibition": "97.2% (active)"}
{"compound": "Cc1c(CN2CCC(CO)(CCOc3ccccc3)CC2)[nH]c2ccc(Cl)cc12", "inhibition": "97.5% (active)"}
{"compound": "COc1ccc(CN2CCC(=O)N(C(CO)c3ccccc3)CC2)cc1OC", "note": "(stereo not given)", "inhibition": "-2.15%"}
{"compound": "Cc1cc(C)cc(C(=O)NC2C(=O)N3C(C(=O)O)=C(CSc4nnc(C)s4)CSC23)c1", "note": "(stereo not given)", "inhibition": "99.5% (active)"}
{"compound": "Cc1cccc(-n2c(C)cc(C=NO)c2C)c1", "inhibition": "-4.73%"}
{"compound": "COc1ccc(CCN2C(=O)CSC2=NNC(=O)c2cccs2)cc1OC", "inhibition": "2.01%"}
{"compound": "Cc1cccc(OCC(=O)NN=Cc2ccc(N(C)C)cc2)c1", "inhibition": "6.39%"}
{"compound": "COc1cccc(C=NNc2ncnc3c2ncn3Cc2ccccc2)c1O", "inhibition": "9.44%"}
